Screening data: PubChem BioAssay, National Center for Advancing Translational Sciences (NCATS)
This excerpt belongs to a sample that is enriched for hits.
RE007 growth inh = less growth of the S. pombe RE007 Vpr strain | S. pombe RE007 Vpr strain, BacTiter-Glo ATP luminescence, 24 h | Potency, µM (titrated, usually from 92.2 µM), inactives show at the top dose activity change, negative = less growth, usual class: inhibitors | AID 651644 | actives 0.21% (n = 360,000); active = well fitted falling curve with a large enough effect; inconclusive = small, poorly fitted or top-dose-only effect; inactive = no such curve, though single readings can be large or run the other way; also: potency is read from the fitted curve at half-maximal effect; % is scaled to controls: 0 for no effect and ±100 for the full control effect; nearly all actives have a fitted effect of over 50% in size
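Fission yeast RE007 carrying one integrated HIV-1 vpr copy, seeded at OD 0.01 in PMG+AL medium with 23 nL pinned compound. Grown 24 h at 30 degrees; viability read by BacTiter-Glo luminescence after 5 min.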
LmPK inhibitor = LmPK (Leishmania mexicana) enzyme inhibition. Potency, µM (highest dose often 57.5 µM), for the others: at the top dose activity change, negative = inhibition, usual class: inhibitors. actives 0.37% (n = 290,000). purified LmPK, Kinase-Glo ATP luminescence, 1 h. Q27686. AID 1721; also: potency is read from the fitted curve at half-maximal effect; % is scaled to controls: 0 for no effect and ±100 for the full control effect
Target sequence (Q27686 whole entry, looked up): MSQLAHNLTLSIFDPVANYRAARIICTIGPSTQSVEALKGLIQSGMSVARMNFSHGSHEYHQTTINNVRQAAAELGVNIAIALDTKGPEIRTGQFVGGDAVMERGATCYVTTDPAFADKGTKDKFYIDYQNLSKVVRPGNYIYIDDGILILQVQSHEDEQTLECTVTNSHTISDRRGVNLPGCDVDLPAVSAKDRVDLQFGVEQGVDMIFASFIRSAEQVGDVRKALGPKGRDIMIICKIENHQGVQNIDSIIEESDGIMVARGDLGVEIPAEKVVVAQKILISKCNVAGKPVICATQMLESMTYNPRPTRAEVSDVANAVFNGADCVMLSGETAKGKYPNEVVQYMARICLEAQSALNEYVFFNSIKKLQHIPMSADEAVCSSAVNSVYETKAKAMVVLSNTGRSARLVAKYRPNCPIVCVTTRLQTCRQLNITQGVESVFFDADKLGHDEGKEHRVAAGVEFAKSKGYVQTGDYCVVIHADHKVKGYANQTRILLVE
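Pyruvate kinase activity monitored as ATP production (luciferase luminescence). Conditions: 0.1 nM enzyme, 0.5 mM PEP, 0.1 mM ADP, 1 h, RT; normalized against uninhibited and no-enzyme wells.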
FBPA Giardia inh = inhibitors of Giardia lamblia fructose-1,6-bisphosphate aldolase; A8B2U2; purified Giardia FBPA; Potency, µM (series often up to 59.6 µM), inactives show top-dose activity, negative = inhibition, most hits filed as inhibitors; actives 0.71% (n = 290,000); also: potency is read from the fitted curve at half-maximal effect; % is scaled to controls: 0 for no effect and ±100 for the full control effect; nearly all actives have a fitted effect of over 55% in size
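Giardia FBPA (40 nM reagent) was preincubated 10 min at RT with compound (up to 57.5 uM final), then substrate plus GAPDH/TPI/NAD/arsenate coupling system with diaphorase/resazurin was added; resorufin fluorescence (525/598 nm) was read after 20 min.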
TbPYK inhibitor = inhibitors of Trypanosoma brucei pyruvate kinase | Q57TT1 | AID 624173 | Potency, µM (top dose mostly 76.8 µM), inactives show top-dose activity, negative = inhibition, hits mostly inhibitors | actives 0.12% (n = 410,000) | TbPYK enzyme, Kinase-Glo Plus ATP luminescence, 45 min; also: potency is read from the fitted curve at half-maximal effect; % is scaled to controls: 0 for no effect and ±100 for the full control effect; nearly all actives have a fitted effect of over 50% in size
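Readout: single end-point luminescence (Kinase-Glo Plus, 10 min). Reaction conditions were TbPYK/substrate plus 130 uM ADP, 45 min at RT, pH 7.2 TEA buffer. No-enzyme wells served as controls, and data were normalized before concentration-response fitting.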
Shiga inhibitor = blocks Shiga toxin action in Vero cells; Vero cells, Shiga toxin protein synthesis inhibition reporter; AID 2315; inhibition, % at 38.7 µM; actives 9.2% (n = 290,000); in the data active = inhibition mostly above about 28%, no sharp cut-off; inactive = mostly below about 43%; also: 0% is about no effect
Cycloheximide cs = affects cycloheximide protein synthesis inhibition readout, counter-screen; cell reporter, cycloheximide protein synthesis inhibition counterscreen; max response, %; actives 12% (n = 300,000); AID 2314; in the data active = max response mostly above about 13%, no sharp cut-off; inactive = mostly below about 14%; also: read at 38.3 µM for the half of the compounds with a filed dose; 0% is about no effect
An asterisk follows results filed as active; u = inconclusive; x = no result given; [ ] = remark or other dose. Unless noted, calls follow the shape of the dose curve; as a rule, active = well fitted curve in the direction sought with a large enough effect; inconclusive = small, poorly fitted or top-dose-only effect, or another doubt; inactive = no such curve, though single readings can be large; an effect the other way counts as inactive or inconclusive.

SMILES | RE007 growth inh | LmPK inhibitor | FBPA Giardia inh | TbPYK inhibitor | Shiga inhibitor | Cycloheximide cs
O=C(CC1COc2ccccc2O1)NCCc1ccccc1 (centres undefined) | -6% | 4% | x | -5% | 64* | 52*
O=C(NCc1ccccc1Cl)c1cc(C(=O)C2CC2)c[nH]1 | 5% | -5% | 6% | 1% | -15 | 1
CCCOc1ccc(C(=O)Nc2ccc3c(c2)OCCO3)cc1 | 44% | 0% | -5% | 12% | 73* | 36*
CC1C/C(=C/c2ccncc2)C(=O)/C(=C/c2ccncc2)C1 (centres undefined) | u | 0% | -3% | -2% | -18 | -11
CCOC(=O)CSC1=NC(=O)/C(=C\c2ccc(OC(C)=O)cc2)S1 | u | u | -2% | -10% | 120* | 28*
COc1cccc(OC)c1C(=O)Nc1cccc(NC(=O)c2cccs2)c1 | -5% | 10% | -9% | 0% | 2 | -1
N=C1/C(=C\c2ccc(OC(=O)c3ccc(F)cc3)cc2)C(=O)N=C2SC(N3CCCC3)=NN12 | -5% | -2% | -17% | -3% | 11 | 15
COC(=O)c1ccccc1NC(=O)C1CCCN(C(=O)c2cnn(-c3ccc(F)cc3)c2-n2cccc2)C1 (centres undefined) | x | x | x | 0% | x | x
COc1ccc(CCNC(=O)NC2CCCCC2)cc1OC | 14% | -2% | 0% | 5% | -8 | 2
CCS(=O)(=O)Nc1cccc(C2=NN(S(=O)(=O)c3ccc(C)cc3)C(c3cccs3)C2)c1 (centres undefined) | 24% | 2% | -1% | -3% | 6 | -1
O=C(/C=C/c1ccco1)NC(=S)Nc1ccccc1 | u | 5% | u | -8% | x | 42*
O=C(NCC(c1cccs1)S(=O)(=O)c1cccs1)c1c(F)cccc1F (centres undefined) | x | x | x | 0% | x | x
O=C(c1ccccc1)c1ccc(O)cc1O | -22% | 2% | 1% | -4% | -2 | 7
CCCC(=O)Nc1nnc([C@H]2C[C@H](O)[C@@H](CO)O2)s1 | 3%[18.4 µM] | x | x | -11% | x | x
N#Cc1ccccc1CSCCNC(=O)Cc1c(F)cccc1Cl | -2% | 6% | -1% | -4% | 28 | 17*
CCOc1ccc(N2CC(NC(=O)C(=O)c3c[nH]c4ccccc34)CC2=O)cc1 (centres undefined) | x | x | x | 5% | x | x
Cc1ccc(C(=O)NC(=S)N(C)C2CCCCC2)cc1 | 6% | -2% | x | -17% | 126* | 50*
Cc1ccc(N2C(=O)N(CC(=O)Nc3ccc(C)c(C)c3)C(=O)C2C)cc1 (centres undefined) | 9% | x | x | -5% | x | x
CN(C)c1ccc(NS(=O)(=O)c2cc(Cl)ccc2Cl)cc1 | -18% | -6% | -6% | -24% | 33 | 21*
Cc1ccnc(NC(=O)CNC(=O)c2ccc3ccccc3c2)c1 | 19% | x | x | -12% | x | x
CSCc1c(C(=O)Nc2ccc3c(c2)OCO3)oc2ccccc12 | 8% | 3% | -10% | -7% | 60* | 19*
Clc1ccc(CNc2cc(-c3ccccc3)nc3nncn23)cc1 | x | x | x | 1% | x | x
NC(=S)NN=C(c1ccccc1)c1ccccc1 | -9% | -7% | u | 2% | 2 | -2
CCCNC(=O)c1c(C)nn(-c2cccc(C)c2)c1-n1cccc1 | x | x | x | 3%[15.4 µM] | x | x
Clc1ccc(-c2cc(-c3ccccc3)on2)cc1 | -15% | x | x | 2% | x | x
SMILES | RE007 growth inh | LmPK inhibitor | FBPA Giardia inh | TbPYK inhibitor | Shiga inhibitor | Cycloheximide cs
Cc1oc(-c2ccc(-c3ccccc3)cc2)nc1CN1CCN(CC(=O)N(C)C)CC1 | 0% | 2% | 3% | -1% | 108* | 52*
Cc1ccc(-c2cc(=O)c3cc(Cl)ccc3[nH]2)cc1 | x | -4% | 0%[89.2 µM] | x | 39* | 26*
C=CCn1c(-c2ccc(OC)cc2)nc2nc3ccccc3nc21 | 0% | -1% | 3% | 0% | 30 | 37*
COc1ccccc1OC(=O)Nc1ccc(Cl)cc1 | -1% | 0% | 11% | 3% | 58* | 32*
CN(C)c1ccc(N=Nc2ccccc2C(=O)OCC(=O)N(C)C2CCCCC2)cc1 | 8% | -1% | -3% | -17% | 29* | 27*
Cc1c(Br)c([N+](=O)[O-])nn1C(C)C(=O)N1CCc2ccccc2C1 (centres undefined) | -1% | -9% | x | 1% | 30* | 27*
COc1cccc(/C=N/Nc2ncnc(Cl)c2N)c1O | 13% | -2% | u | -7% | 40* | 55*
O=C(c1ccc(F)cc1)c1ccc(N2CCCC2)cc1 | 0% | 4% | 1% | 2% | 151* | 63*
O=[N+]([O-])c1cccc(C=NNc2ccccc2)c1 | 52% | x | x | -2% | x | x
O=C(COCC(=O)N/N=C/c1ccc(F)cc1)N/N=C/c1ccc(F)cc1 | -7% | 1% | 3% | -3% | 10 | 1
O=C(Cc1c(F)cccc1Cl)N1CCN(S(=O)(=O)c2cccc(F)c2)CC1 | 2% | x | x | 3% | x | x
CC(=O)Oc1ccc(N2C(=O)C3C(C2=O)C(C(=O)c2ccc(Cl)cc2)N2CCCC32)cc1 (centres undefined) | -18% | 1% | 17% | -28% | 6 | 29*
CSc1cccc(NC(=O)N2CCc3ccc(NC(=O)c4ccccn4)cc3C2)c1 | -16% | -13% | x | -1% | 77* | 18*
Cc1ccc2c(=O)c(C(=O)NCc3cccs3)c[nH]c2c1 | 12% | -3% | -2% | -6% | 51* | 23*
CCOc1ccc(NC(=O)n2ncc3c(C)cccc32)cc1 | -2% | -6% | -5% | -1% | 48* | 30*
FC(F)(F)c1nnc2c(Sc3ccccc3)nc3ccccc3n12 | -12% | 2% | 17% | 2% | -26 | 28*
O=C(Nc1cccc(S(=O)(=O)N2CCCC2)c1)c1ccco1 | 11% | x | x | 1% | x | x
C/C(=N/NC(=O)c1ccc2c(c1)OCO2)c1ccc(NC(=O)c2ccc(F)cc2)cc1 | -11% | -10% | x | 5% | 40* | 34*
COc1cccc(CNC(=O)c2ccc(NC(=O)N3CCCCc4ccccc43)cc2)c1OC | x | x | x | 1% | x | x
O=C(O)c1ccc(COc2ccc([N+](=O)[O-])cc2)o1 | 9% | 1% | 7% | -4% | 26 | 11
Cc1nc2c(-c3ccccc3)cnn2c(N2CCOCC2)c1C | 1% | 6% | 1% | -8% | 98* | 47*
COC(=O)c1ccc(NC(=O)CC2C(=O)N(c3cccc(C)c3)C(=O)N2C2CCCC2)cc1 (centres undefined) | x | x | x | -2% | x | x
C[N+](C)(CCCOc1ccccc1)c1ccccc1 | x | x | -15%[21.7 µM] | x | x | x
COc1ccc2c(c1)-c1nc(/N=C/c3ccccc3O)sc1CC2 | u | -11% | u | -6% | 3 | 10
CCN1C(=O)[C@H]2[C@@H](c3ccc(-c4ccc5c(c4)OCO5)c(OC)c3)N[C@@](C)(C(=O)OC)[C@H]2C1=O | -3% | x | x | -6% | x | x
Cc1nc(S(=O)(=O)Nc2ccc3c(c2)OCCO3)cn1C | 3% | 1% | 0% | -22% | 15 | -1
O=C(N/N=C/c1ccc(Br)s1)c1ccccn1 | -20% | -15% | 0% | -2% | 84* | 48*
